Results on 52 compounds are retold here after PubChem BioAssay.

The nature of assay [1]: inhibitors of TNFa-induced NFkB p65 translocation, primary screen, imaging, HUVEC, MLSMR starter and 10KST1 sets (AID 438;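 active = inhibition above 20% together with a positive visual image hit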;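 note: compound added about 3h40 before a 20 min TNFalpha stimulation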;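 for inhibition: signal is the nuclear over cytoplasmic p65 intensity ratio per well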). To be noted: HUVEC TNFa-induced p65 nuclear translocation; cell count: measured here: nuclei count (cytotoxicity indicator), at 2.08 µM; inhibition: at 2 µM, stronger effect = higher value, 0% TNFa-plus-vehicle, 100% no-TNFa wells.
Assay [2] in a line: inhibitors of mutant huntingtin aggregation, primary screen, imaging, exon1htt(103Q)mCFP cells, high-content imaging (AID 483;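 active = visual image review flags a hit and inhibition of aggregation exceeds 20%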;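 note: compound exposure lasted 3 days before fixation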;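 for nuclei count: percent of the per-plate median nuclei count of sample wells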). To be noted: exon1htt(103Q)mCFP cell line, aggregate imaging, at 2 µM; inhibition of aggregation: stronger effect = higher value; nuclei count: measured here: cell count, toxicity.
A short description of assay [3]: inhibitors of E-selectin induction by TNFa, primary screen, imaging, HUVEC, immunofluorescence, MLSMR starter and 10KST1 sets (AID 487;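 active = visually confirmed hit in the image check and inhibition above 20%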;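 for inhibition: signal is fraction of cell area covered by stained E-selectin grains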;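 for nuclei count: 100% = median nuclei count of all wells on the same plate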). To be noted: HUVEC TNFalpha-induced E-selectin immunofluorescence imaging, at 2 µM; inhibition: stronger effect = higher value; nuclei count: measured here: cell number, toxicity.
The target in assay [4] is Voltage-gated potassium channel subunit beta-2 (Rattus norvegicus) (UniProt P62483). The assay can be described thus: KvBeta enzyme negative modulators, primary screen, biochemical, NADPH fluorescence (AID 622;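 active = fluorescence slope higher than the sample average by over 3 SD, cut at about -0.22 in these data, passing the limit was not always enough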;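 note: slope of raw intensity against log time taken from 70 to 1610 s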). To be noted: recombinant KvBeta, 4-cyanobenzaldehyde reduction, at 10 µM, stronger effect = higher value.
Voltage-gated potassium channel subunit beta-2 (Rattus norvegicus), sequence (P62483 whole entry, looked up): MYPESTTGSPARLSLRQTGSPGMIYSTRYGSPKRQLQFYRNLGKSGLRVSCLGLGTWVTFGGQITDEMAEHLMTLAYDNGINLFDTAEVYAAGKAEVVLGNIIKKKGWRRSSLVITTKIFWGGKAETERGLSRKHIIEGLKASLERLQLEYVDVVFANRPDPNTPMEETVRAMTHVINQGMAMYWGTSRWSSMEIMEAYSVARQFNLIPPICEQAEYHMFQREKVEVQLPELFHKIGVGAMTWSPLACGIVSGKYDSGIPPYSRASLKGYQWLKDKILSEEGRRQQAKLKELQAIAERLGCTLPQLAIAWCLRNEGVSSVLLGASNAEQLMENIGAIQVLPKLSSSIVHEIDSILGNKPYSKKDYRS
For assay [5] the target is unchanged. The assay is described as follows: KvBeta positive modulators, primary screen, biochemical, NADPH fluorescence (AID 623;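 active = NADPH fluorescence slope more negative than the mean of all samples by about 3 SD, 99.7% confidence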;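 note: fluorescence intensity change per second fitted from 20 to 320 s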). Particulars: Recombinant KvBeta, NADPH fluorescence decrease slope, 10 min; at 10 µM; stronger effect = lower value.
The target of assay [6] is Muscarinic acetylcholine receptor M4 (Homo sapiens) (UniProt P08173). The assay is described as follows: compounds altering M4/GIRK thallium flux, either direction, primary screen, M4 allosteric agonist project, cell-based, HEK293 M4/GIRK, BTC-AM (AID 625;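 active = fluorescence slope after compound addition differing from the mean of all tested samples at 99.7% confidence, mostly higher but some lower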;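 note: thallium influx through GIRK channels coupled to M4 in HEK293 cells with BTC-AM dye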). To be noted: at 10 µM, actives lie on both sides.
Muscarinic acetylcholine receptor M4 (Homo sapiens), sequence (P08173 whole entry, looked up): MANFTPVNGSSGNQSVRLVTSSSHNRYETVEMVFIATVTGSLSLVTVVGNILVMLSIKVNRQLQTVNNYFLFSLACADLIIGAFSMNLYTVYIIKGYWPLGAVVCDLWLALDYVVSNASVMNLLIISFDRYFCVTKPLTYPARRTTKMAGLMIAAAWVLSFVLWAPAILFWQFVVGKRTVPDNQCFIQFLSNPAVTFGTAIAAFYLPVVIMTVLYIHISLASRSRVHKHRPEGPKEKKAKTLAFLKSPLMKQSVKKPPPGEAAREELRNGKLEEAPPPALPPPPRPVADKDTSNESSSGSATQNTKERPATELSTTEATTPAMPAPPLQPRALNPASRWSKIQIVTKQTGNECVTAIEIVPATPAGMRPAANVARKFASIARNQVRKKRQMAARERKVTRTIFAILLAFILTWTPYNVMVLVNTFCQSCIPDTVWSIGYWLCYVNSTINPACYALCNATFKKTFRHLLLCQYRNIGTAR
Assay [7] is described as follows: inhibitors of Sendai virus-induced IRF3 signaling, primary screen, TLR/RLR signaling modifier project, cell-based, Sendai virus stimulus, luciferase, 10K MLSCN set (AID 602276;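 active = inhibition at or above 50% at 10 µM; inactive = inhibition below 50%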;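 note: firefly luciferase from ISG56 promoter only with Renilla not read in this screen; 0% = Sendai virus plus DMSO and 100% = medium plus DMSO without virus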). Particulars: HEK293 RL24 IRF3 luciferase reporter, at 10 µM, stronger effect = higher value.
Assay [8] can be described thus: inhibitors of poly I:C-induced TLR3 signaling, primary screen, cell-based, poly I:C stimulus, luciferase, 10K MLSCN set (AID 602277;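 active = inhibition of the reporter signal at or above 50%; inactive = inhibition below 50%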). To be noted: HEK293-TLR3 RL24 IRF3 luciferase reporter, at 10 µM, stronger effect = higher value. (In general: In a reporter assay the amount or activity of a reporter protein is the signal.)
Assay [9] addresses Alpha-2C adrenergic receptor (Homo sapiens) (UniProt P18825). The assay is described as follows: modulators of alpha2C/GIRK thallium flux, primary screen, cell-based, HEK293 alpha2C/GIRK1/2 (AID 624;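 active = fluorescence slope after compound addition differing from the mean of all screened samples at 99.7% confidence, in either direction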;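 note: slope of fluorescence ratio to pre-addition baseline per second over 15 to 24 s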). To be noted: thallium flux BTC fluorescence, at 10 µM, actives lie on both sides.
Assay [10] is described as follows: DUSP6 inhibitors restoring Erk phosphorylation by chemical complementation, primary imaging in DUSP6-transfected HeLa (AID 609;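 active = compounds giving at least 50% inhibition in the cell-based MKP-3 phosphatase rescue imaging test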;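 for inhibition: phospho-Erk level distribution per well compared with pooled transfected vehicle control wells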). Particulars: HeLa MKP-3 transfected, phospho-Erk imaging KS statistic, at 10 µM, cells stimulated with TPA for 15 min.
Assay [11] deals with Dual specificity protein phosphatase 6 (Homo sapiens) (UniProt Q16828). The description is as above. Particulars: HeLa MKP-3 transfected, phospho-Erk imaging KS statistic; at 10 µM; stronger effect = higher value; cells stimulated with TPA for 15 min.
Dual specificity protein phosphatase 6 (Homo sapiens), sequence (Q16828 whole entry, looked up): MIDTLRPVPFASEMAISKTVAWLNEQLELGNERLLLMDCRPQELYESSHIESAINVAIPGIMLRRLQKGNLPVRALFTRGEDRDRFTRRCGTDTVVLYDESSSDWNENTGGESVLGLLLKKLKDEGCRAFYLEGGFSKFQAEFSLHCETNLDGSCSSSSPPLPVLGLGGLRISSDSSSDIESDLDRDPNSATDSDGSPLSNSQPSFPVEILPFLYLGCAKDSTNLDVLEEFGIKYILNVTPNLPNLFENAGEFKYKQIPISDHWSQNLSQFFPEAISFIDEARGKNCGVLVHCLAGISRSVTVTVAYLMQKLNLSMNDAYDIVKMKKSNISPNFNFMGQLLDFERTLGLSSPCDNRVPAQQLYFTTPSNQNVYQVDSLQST
Assay [12] is described as follows: inhibitors of larval lipid processing in zebrafish, primary screen, whole organism, PED6 fluorescence, gall bladder and intestine (AID 686;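 active = a full or partial loss of lipid-probe fluorescence in the fish gall bladder, intestine or both, judged by eye; inactive = no fluorescence loss, or compound toxic to the fish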;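 note: larvae 5 to 7 days old with five fish per well; signal comes from phospholipase A2 cleavage of quenched PED6 carried via bile; overnight exposure to compound and PED6 before scoring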). Particulars: Zebrafish larvae PED6 lipid processing, fluorescence scoring; screened at 20 µM (by protocol).
Assay [13] is described as follows: inhibitors of Chlamydomonas gravitaxis, primary screen, whole organism, Chlamydomonas reinhardtii, WT vs cilia-less mutant, absorbance, 96-well (AID 463189).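 Note: 0% = wild type cc124 cells in DMSO and 100% = ciliumless bld1 mutant cells.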 To be noted: OD600 absorbance, 2 days, at 10 µM, stronger effect = higher value.
Setting [14] is: measured here: cell density z-score.
Where [15] appears, read: measured here: nuclear c-Myc green intensity z-score.
The mark [16] stands for this setting: measured here: nuclear pErk red intensity z-score, stronger effect = higher value.

Molecules are shown by their SMILES. Where “and” joins values, the source holds several entries; their conditions need not be identical. Equal values may be shown once. Calls of active or inactive are those of the source.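 Rule for the calls, unless noted: active = inhibition at or above 50% relative to wild type and mutant plate controls; inactive = inhibition below 50%.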

Alpha-2C adrenergic receptor (Homo sapiens), sequence (P18825 whole entry, looked up): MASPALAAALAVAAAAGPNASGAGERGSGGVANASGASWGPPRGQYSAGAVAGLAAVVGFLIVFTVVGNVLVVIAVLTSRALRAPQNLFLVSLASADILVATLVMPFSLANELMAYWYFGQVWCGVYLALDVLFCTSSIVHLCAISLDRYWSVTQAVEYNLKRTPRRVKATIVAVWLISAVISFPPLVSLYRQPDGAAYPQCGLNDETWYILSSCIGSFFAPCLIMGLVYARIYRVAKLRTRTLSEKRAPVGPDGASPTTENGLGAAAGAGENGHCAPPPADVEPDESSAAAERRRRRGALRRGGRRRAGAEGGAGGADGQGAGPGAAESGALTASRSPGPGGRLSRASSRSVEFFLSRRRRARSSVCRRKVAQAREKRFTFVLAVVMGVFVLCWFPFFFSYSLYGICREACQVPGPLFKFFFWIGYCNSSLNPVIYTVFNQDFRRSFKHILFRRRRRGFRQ

Broadly, the inhibition is the drop in the measured response relative to a control, in per cent. As for `CCOC(=O)c1ccc(COC(=O)CCc2nc3ccccc3[nH]c2=O)o1`, the cell count in [1] worked out at 410. The results for the inhibition in assay [1], in assay [7] and in assay [8] were 10.6% (inactive), 15.9% (inactive) and 18.3% (inactive), respectively. Further, in [2], the inhibition of aggregation was -18.4% (inactive). The values for the nuclei count in assay [2] and in assay [3] were 108% and 147%, respectively. In addition, the fluorescence slope in assay [4] was -0.546 (inactive); in assay [6], 0.00556 (inactive). Further, the NADPH fluorescence slope in [5] is 1.7e-05 (inactive).
For the compound `N=c1c(C(=O)NCc2ccc(F)cc2)cc2c(=O)n3ccccc3nc2n1CCCN1CCOCC1`, in assay [1], the cell count was found to be 537 and the inhibition was 4.4% (inactive). In assay [2], the inhibition of aggregation was -26.3% (inactive) and the nuclei count is 102%. Also, in [3], the inhibition is -45.8% (inactive) and the nuclei count was 122%. In addition, the fluorescence slope in assay [4] was -0.374 (inactive). Moreover, the NADPH fluorescence slope in assay [5] was -1e-05 (inactive). The slope in assay [9] is 0.00357 (inactive). Also, the inhibition in [8] was 69.7% (active).
Regarding `COc1ccc(OC)c(NC(=O)C2CCN(c3cc(-c4ccccc4)nc4ncnn34)CC2)c1`, the cell count in [1] amounted to 449. In addition, the inhibition was 2.1% (inactive) in [1], 15% (inactive) in assay [7] and 15.1% (inactive) in [8]. Further, the inhibition of aggregation in assay [2] is 17% (inactive). Also, the nuclei count in assay [2] came out at 95%; in [3], 150%. Also, the fluorescence slope is -0.528 (inactive) in assay [4] and 0.00653 (inactive) in assay [6]. For the same compound, in [5], the NADPH fluorescence slope is 1.4e-05 (inactive).
Take `Nc1nc(C(=O)N2CCOCC2)nn1S(=O)(=O)c1ccc(Cl)cc1`: in assay [1], the cell count turned out to be 177. The inhibition is 23.2% (active) in assay [1], 11% (inactive) in [7] and 15.9% (inactive) in [8]. Also, the inhibition of aggregation in assay [2] is -3.7% (inactive). Besides, the nuclei count in [2] was determined as 103%; in assay [3] it was 145%. In addition, the fluorescence slope was -0.59 (inactive) in assay [4] and 0.00923 (inactive) in assay [6]. The NADPH fluorescence slope in assay [5] was -2.7e-05 (inactive).
Consider `CCCCc1oc2ccccc2c1C(=O)c1cc(I)c(OCCN(CC)CC)c(I)c1`, for which the cell count in [1] is 651. Further, the inhibition in assay [1] is -9% (inactive); in assay [3] it was -235% (inactive); in assay [11], 5.42% (inactive); in [7] it was 9.88% (inactive); in assay [8], 43.5% (inactive). The compound also yielded a nuclei count in assay [3] of 136%. For the same compound, the z-score was 0.542 in assay [10] (setting [14]), -0.674 in assay [10] (setting [15]) and 0.954 in assay [10] (setting [16]). Moreover, the fluorescence slope in assay [4] was -0.467 (inactive). Moreover, in assay [5], the NADPH fluorescence slope was -4.3e-05 (inactive). Besides, the slope in assay [9] was 0.00817 (inactive).
`CCn1cc(C(=O)O)c(=O)c2ccc(C)nc21`: the cell count in [1] came out at 578. In addition, the inhibition in [1] is -2.8% (inactive); in assay [3] it was -83.2% (inactive); in assay [11], 5.42% (inactive); in [7] it was 15.8% (inactive); in assay [8], 40.1% (inactive). In addition, in assay [3], the nuclei count came to 111%. Further, the z-score is 2.22 in assay [10] (setting [14]), -0.0952 in assay [10] (setting [15]) and 0.302 in assay [10] (setting [16]). Also, the fluorescence slope in assay [4] is -0.455 (inactive). For the same compound, the NADPH fluorescence slope in [5] was -3.9e-05 (inactive). Also, the slope in assay [9] is 0.00465 (inactive). Further, the call in [12] was inactive.
For `c1cc(CN2CCCCC2)cc(OCCCNc2nc3ccccc3s2)c1`, the inhibition in assay [13] was 26.8% (inactive).
Same read-out and setting: under `CC(=O)NCCc1c[nH]c2ccc(O)cc12` stands -4.58% (inactive); under `CCOC(=O)C12CC1/C(=N/O)c1ccccc1O2` (stereo not drawn), 6.31% (inactive).
Still for that read-out and setting: then `C[C@@H]1C(=O)NC2=Nc3cccc(Cl)c3CN21`, with 1.72% (inactive); and `CCCC[C@@]1(C2CCCC2)Cc2cc(OCC(=O)O)c(Cl)c(Cl)c2C1=O`, with 4.57% (inactive); and `COc1cc(CC(=O)O)ccc1O`, with -2.57% (inactive).
Still for that read-out and setting: then `CC(=O)O[C@H]1C(=O)[C@@]2(C)C([C@H](OC(=O)c3ccccc3)[C@]3(O)C[C@H](OC(=O)[C@H](O)[C@@H](NC(=O)c4ccccc4)c4ccccc4)C(C)=C1C3(C)C)[C@]1(OC(C)=O)CO[C@@H]1C[C@@H]2O` (stereo partly drawn), with 8.47% (inactive); and `N[C@@H]1CONC1=O`, with 0.59% (inactive).
For the compound `NCC(O)C1CCCCCCC1` (stereo not drawn), the inhibition in [13] is 2.73% (inactive).
As for `CCCOc1ccccc1-c1nc2n[nH]nc2c(=O)[nH]1`, the inhibition in [13] is -8.54% (inactive).
The same measure, in the same setting: then `CN(C)c1ccc(/C=C2\C(=O)Nc3ccccc32)cc1`, with 4.05% (inactive).
Still for that read-out and setting: then `CO/N=C(\C(=O)N[C@@H]1C(=O)N2C(C(=O)O)=C(CSc3nc(=O)c(O)nn3C)CSC12)c1csc(N)n1` (stereo partly drawn), with 7.64% (inactive).
On the same count and under the same terms, under `COCC(=O)O[C@]1(CCN(C)CCCc2nc3ccccc3[nH]2)CCc2cc(F)ccc2[C@@H]1C(C)C` stands 11.6% (inactive).
As for `C[C@@](Cc1ccc(O)c(O)c1)(NN)C(=O)O`, the inhibition in assay [13] is -8.89% (inactive).
The same measure, in the same setting: under `CC(C)(Oc1ccc(C2CC2(Cl)Cl)cc1)C(=O)O` (stereo not drawn) stands 1.41% (inactive); under `CCN1CCc2nc(N)oc2CC1`, 6.74% (inactive).
Take `O=C1Cc2c([nH]c3ccc(Br)cc23)-c2ccccc2N1`: the inhibition in assay [13] is -1.32% (inactive).
`CCn1cc(C(=O)O)c(=O)c2cc(F)c(N3CCNC(C)C3)c(F)c21` (stereo not drawn): the inhibition in assay [13] is 3.51% (inactive).
On the same count and under the same terms, under `C[N+](C)(C)CCCCCC[N+](C)(C)C` stands 5.27% (inactive) and -2.94% (inactive); under `CN1CCc2cc(O)c(O)cc2C(c2ccccc2)C1` (stereo not drawn), 2.5% (inactive); under `CCCNC(C)C(=O)Nc1ccccc1C` (stereo not drawn), 6.52% (inactive).
The same measure, in the same setting: under `C#CC(N)CCC(=O)O` (stereo not drawn) stands -0.038% (inactive); under `CNC[C@H](O)c1ccc(O)c(O)c1`, 1.9% (inactive); under `NC(=O)c1ccccc1`, -2.55% (inactive).
On the same count and under the same terms, then `COc1ccc(NC(=O)c2ccc(-c3ccc(-c4noc(C)n4)cc3C)cc2)cc1N1CCN(C)CC1`, with 47.6% (inactive); and `NC1C=CC=C(C(=O)O)C1` (stereo not drawn), with -4.63% (inactive); and `CN1CC(O)C(O)C(O)C1CO` (stereo not drawn), with 10.5% (inactive).
Consider `COc1cc(NS(C)(=O)=O)ccc1Nc1c2ccccc2nc2ccccc12`, for which the inhibition in [13] was -1.97% (inactive).
On the same count and under the same terms, under `CC(C)NC[C@H](O)COc1cccc2[nH]ccc12` stands -3.11% (inactive) and 2.85% (inactive); under `NCCCCC(=O)O`, 9.64% (inactive).
On to `CCSC(N)=Nc1ccc(C(F)(F)F)cc1`, for which the inhibition in assay [13] was 3.43% (inactive).
Still for that read-out and setting: under `CCCC(C(=O)OCCN(CC)CC)(c1ccccc1)c1ccccc1` stands 4.83% (inactive).
Consider `NC(N)=NCc1cccc(I)c1`, for which the inhibition in assay [13] was 4.17% (inactive).
On the same count and under the same terms, under `Clc1ccc(N2CCN(Cc3c[nH]c4ncccc34)CC2)cc1` stands 5.9% (inactive); under `CCC1(O)CC2CN(CCc3c([nH]c4ccccc34)[C@@](C(=O)OC)(c3cc4c(cc3OC)N(C)C3[C@]45CCN4CC=C[C@@](CC)([C@@H](OC(C)=O)[C@]3(O)C(=O)OC)[C@H]45)C2)C1` (stereo partly drawn), 4.61% (inactive).
Same read-out and setting: under `Nc1nc(N)c2nc(CNc3ccc(C(=O)NC(CCC(=O)O)C(=O)O)cc3)cnc2n1` (stereo not drawn) stands 10.5% (inactive); under `Cc1[nH]c(=O)c(C#N)cc1-c1ccncc1`, 8.79% (inactive); under `CC[C@H](C)C(=O)O[C@H]1CCC=C2C=C[C@H](C)[C@H](CC[C@@H]3C[C@@H](O)CC(=O)O3)[C@H]21`, 9.46% (inactive).
Still for that read-out and setting: then `CN1CCC2(CCN3CCc4c(oc5ccccc45)C3C2)N(C)C1=O` (stereo not drawn), with -3.27% (inactive); and `CNCCNS(=O)(=O)c1cccc2cnccc12`, with 5.09% (inactive).
On to `O=C1CC2(CCCC2)CC(=O)N1CCCCN1CCN(c2ncccn2)CC1`, for which the inhibition in assay [13] is 3.65% (inactive).
Take `CC(C)C1C2CCC(C2)C1N` (stereo not drawn): the inhibition in [13] was 3.56% (inactive).
Same read-out and setting: under `CNCC[C@H](Oc1ccc(C(F)(F)F)cc1)c1ccccc1` stands -14.3% (inactive).
As to `CC1C(=O)N(C)C(=O)c2nc[nH]c21` (stereo not drawn), the inhibition in assay [13] is 7.36% (inactive).
Same read-out and setting: then `Cn1cnc2c(NCc3ccccc3)nc(NCCO)nc21`, with 5.79% (inactive).
Same read-out and setting: then `CCN1/C(=C/C(C)=O)Sc2ccc(OC)cc21`, with 9.38% (inactive).
